Akt phos inh: inhibitors of Akt phosphorylation; activity change, % for hits at 50 µM; Neuro2A IGF-stimulated pAkt S473 HTRF, 20 min; active compounds read low; 0.32% of 360,000 active; AID 651550; in the data active = activity change below about -80%; inconclusive = mostly about -51% to -80%
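Neuro2A cells in DMEM with 0.5% FBS, overnight at 37 deg C, given compound at single 50 µM final, then IGF (6 nM final) for 20 min at 37 deg C. Lysed; phospho-Akt Ser473 by HTRF after 24 h, 665/615 ratio.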
Six1-Eya2 inh: inhibitors of human Six1/Eya2 interaction; AlphaScreen GST-Six1/His-Eya2 binding, biochemical; active compounds read low; activity change, % (no concentration beside the values); 0.56% of 360,000 active
Target sequence (O00167 whole entry, looked up): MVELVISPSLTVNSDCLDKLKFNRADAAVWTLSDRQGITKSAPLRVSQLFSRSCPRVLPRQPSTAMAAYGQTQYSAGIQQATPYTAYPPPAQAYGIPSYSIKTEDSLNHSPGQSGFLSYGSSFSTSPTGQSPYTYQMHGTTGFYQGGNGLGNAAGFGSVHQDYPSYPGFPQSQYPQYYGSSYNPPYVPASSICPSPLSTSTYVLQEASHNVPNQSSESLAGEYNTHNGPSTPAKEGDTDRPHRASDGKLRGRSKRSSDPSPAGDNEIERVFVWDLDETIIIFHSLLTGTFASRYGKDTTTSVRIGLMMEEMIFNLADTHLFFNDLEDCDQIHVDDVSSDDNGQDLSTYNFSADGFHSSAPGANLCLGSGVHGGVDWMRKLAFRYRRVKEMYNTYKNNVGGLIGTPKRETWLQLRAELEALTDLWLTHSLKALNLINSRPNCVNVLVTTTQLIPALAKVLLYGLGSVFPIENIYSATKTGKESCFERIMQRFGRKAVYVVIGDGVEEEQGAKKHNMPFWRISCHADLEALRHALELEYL
Target sequence (Q15475 whole entry, looked up): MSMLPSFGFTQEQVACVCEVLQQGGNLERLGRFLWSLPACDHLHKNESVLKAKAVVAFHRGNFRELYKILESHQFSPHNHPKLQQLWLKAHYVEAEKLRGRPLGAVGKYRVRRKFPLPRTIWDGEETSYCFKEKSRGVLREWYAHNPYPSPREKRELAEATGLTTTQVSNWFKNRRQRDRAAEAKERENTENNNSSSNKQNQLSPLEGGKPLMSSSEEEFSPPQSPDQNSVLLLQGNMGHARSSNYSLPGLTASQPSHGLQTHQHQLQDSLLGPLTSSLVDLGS
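GST-Six1 + His-Eya2 (5X stock: 250/500 nM); Tris pH 8.0, 300 mM NaCl, 0.05% BSA, 0.02% Tween 20; GSH donor/Ni acceptor beads; 1 h 37 °C dark; AlphaScreen readout.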
CtBP-E1A blk: inhibitors of CtBP/E1A interaction; AlphaScreen GST-E1A/His-CtBP binding, 1536-well; active compounds read low; activity change, % (no concentration beside the values); 0.49% of 340,000 active
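Steps: dispense buffer (Tris pH 8.0, NaCl 300 mM, TCEP 1 mM, BSA, Tween 20); add 5X protein mix (GST-E1A, His-CtBP, 125 nM each); pin 23 nL compound; 2 h at 37 °C, dark; add 5X beads (50 ug/mL); 1 h; read.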
CCT modulator: changes cytosolic chaperonin activity; purified chaperonin ATPase assay, HTRF ADP detection, 30 min; activity change, % (concentration not given with the values), hits read low; 0.3% of 360,000 active; AID 651819; in the data active = activity change below about -30%
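ATPase activity: ADP formed was measured by HTRF Transcreener (665/615 nm ratio) after 30 min at 37 deg C with 10 uM ATP. Compounds screened at one 76 uM concentration against 40 or 20 nM TRiC in Tris pH 7.4/KCl/MgCl2/DTT buffer.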
* hit, by the source's call; i = inactive; ? = inconclusive; nt = not tested or not shown. Rows were chosen to be rich in hits. Some 1.3% of all compounds tested hit in one or more screens of this group. Cut-off read from the data, not from the text of the source, unless noted: active = activity change below about -65%; inconclusive = mostly about -30% to -63%; inactive = weaker than that. % is set by controls: 0 for no effect and ±100 for the full control effect.

SMILES | Akt phos inh | Six1-Eya2 inh | CtBP-E1A blk | CCT modulator
Oc1ccc2ccccc2c1/C=N/Nc1nnc(-c2ncc[nH]2)c2ccccc12 | i | -67* | -73* | -3
Cn1cccc1/C=C1\SC(=S)N(NC(=O)c2ccccc2Cl)C1=O | i | -72* | ? | 0
NC(=O)c1cnn2c1NC(c1ccc(F)cc1)CC2C(F)(F)F (stereo not given) | -111%* | 4 | 3 | 1
CN(C)S(=O)(=O)c1cccc(NC(=O)c2cc(-c3cccs3)nc3ccccc23)c1 | i | -1 | -10 | -32*
CCOC(=O)[C@]12CCC=C1N(Cc1ccco1)C(=O)[C@H](CC(=O)NCCc1ccccc1OC)C2 | i | -3 | -1 | 1
COc1ccccc1/C=C/CN1CCC(Oc2cc(C(=O)NC3CC3)ccc2OC)CC1 | i | 4 | nt | -34*
CCC(=O)c1ccc(OC(=O)c2cccs2)cc1 | i | ? | -6 | -3
O=C(CSC1=NS(=O)(=O)c2cc(F)ccc2N1)NCc1ccc(F)cc1 | i | -2 | 1 | -1
CC1CCC(CC(=O)O)(C(=O)O)CC1 (stereo not given) | i | 5 | 5 | -3
CC(=O)c1ccc(N2CCN(C(=O)Cn3cnc(S(=O)(=O)N4CCCCC4)c3)CC2)cc1 | i | 1 | -2 | -1
CC1CCCN(CCCNC(=O)c2nn(C)c3c2CS(=O)(=O)c2ccccc2-3)C1 (stereo not given) | nt | 24 | nt | -76*
O=C(Nc1nc(-c2ccccn2)cs1)C1CC(=O)N(c2ccc3c(c2)OCCO3)C1 (stereo not given) | i | -86* | 0 | 2
CN(C)c1ccc(C=c2c3cc([N+](=O)[O-])ccc3n3c2cc(-c2ccccc2)[n+]3C)cc1 | i | -80* | 6 | 1
O=C(Nc1cccc(-c2nn[nH]n2)c1)c1ccc(Br)s1 | i | ? | -69* | -2
CCC(=O)NNC(=O)CCC(=O)Nc1ccc(C)cc1C | i | 2 | nt | 1
COc1ccc(OC)c(NC(=O)CSc2nnc(C)n2Cc2ccccc2)c1 | nt | 3 | 5 | -49*
CNC(=O)CSc1nnc(-c2ccncc2)n1Cc1ccccc1 | -112%* | 9 | 2 | -4
COc1cccc(/C=N/NC(=O)C(c2ccncc2)N2CCOCC2)c1 (stereo not given) | i | -3 | 9 | 1
CC(C)(C)c1ccc(NC(=O)c2ccccc2)c([N+](=O)[O-])c1 | i | -25 | 0 | -41*
CC(=O)NC(c1ccc(C)cc1)c1cc(Cl)c2cccnc2c1O (stereo not given) | i | ? | -74* | -2
CC1Oc2ccccc2C=C1/C=C1/SC(N2CCOCC2)=NC1=O (stereo not given) | i | 6 | -13 | -39*
C/C(=N\NC(=O)c1cc2ccccc2cc1O)c1ccccn1 | i | -23 | -21 | 0
Cc1cccc(OCCCC(=O)N2CCCCCC2)c1C | i | 2 | nt | -9
O=C(CSc1nnc(-c2ccccc2)n1Cc1ccco1)Nc1ccc2c(c1)OCCO2 | i | -3 | -7 | -3
O=C(N/N=C(\c1ccccc1)c1cccnc1)c1ccc(O)cc1 | i | -7 | -23 | 1
SMILES | Akt phos inh | Six1-Eya2 inh | CtBP-E1A blk | CCT modulator
O=C(CC1C(=O)NCCN1Cc1cccc(C(F)(F)F)c1)NCCc1cnccn1 (stereo not given) | i | 1 | 10 | -3
Cc1nn(-c2ccccc2)c(C)c1/C=C/C(=O)OCC(=O)NC1CCS(=O)(=O)C1 (stereo not given) | i | -3 | -75* | -1
O=C(NCC(c1ccco1)N1CCCC1)c1cccc(S(=O)(=O)N2CCCCC2)c1 (stereo not given) | i | -3 | -3 | 0
COc1ccc(Nc2ccnc3ccccc23)cc1 | i | 2 | -9 | 2
Cc1cc(Br)cc(/C=N/NC(=O)c2ccc3c(c2)OCO3)c1O | i | 0 | nt | -2
CCC1(C2C=COC=C2)NC(=O)NC1=O (stereo not given) | i | -1 | 5 | 0
COc1cc(NS(=O)(=O)c2ccc(C)cc2)c2ncccc2c1 | i | -72* | -79* | 0
O=C(N/N=C/c1ccc2c(c1)OCO2)c1ccc2c(c1)OCCO2 | i | -17 | -14 | 0
Cc1cccc(C(=O)NCCc2nnc(SCC(=O)Nc3cccc(C(=O)O)c3)n2C)c1 | i | 8 | -2 | -1
CCN(CC)CCCNc1nc2ccccc2c2[nH]c3ccc(OC)cc3c12 | i | ? | -75* | 1

Assay outcomes (PubChem BioAssay)
